Source: PubChem BioAssay (NCATS)
Records with an inconclusive call do not appear. A number with no mark means an inactive call. The source made the active and inactive calls. The call rests on the fitted dose curve; in most records, active means well fitted activation curve with a large enough effect; inconclusive means small, poorly fitted or top-dose-only effect; inactive means no such curve, though single readings can be large or run the other way.

molecular target: Cellular tumor antigen p53 (Homo sapiens) (UniProt P04637); assay: Primary qHTS for small molecule compounds that upregulate eGFP-tagged delta133p53alpha (in N-terminal) cells. (AID 2060322); details: NCI-H358 eGFP-delta133p53alpha fluorescence, 24 h; activation: stronger effect = higher value; further: nearly all actives have a fitted effect of over 75% in size;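 on activation: series mostly up to about 56 µM; 0% = DMSO vehicle and 100% = reference activator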
Sequence (P04637 whole entry, looked up): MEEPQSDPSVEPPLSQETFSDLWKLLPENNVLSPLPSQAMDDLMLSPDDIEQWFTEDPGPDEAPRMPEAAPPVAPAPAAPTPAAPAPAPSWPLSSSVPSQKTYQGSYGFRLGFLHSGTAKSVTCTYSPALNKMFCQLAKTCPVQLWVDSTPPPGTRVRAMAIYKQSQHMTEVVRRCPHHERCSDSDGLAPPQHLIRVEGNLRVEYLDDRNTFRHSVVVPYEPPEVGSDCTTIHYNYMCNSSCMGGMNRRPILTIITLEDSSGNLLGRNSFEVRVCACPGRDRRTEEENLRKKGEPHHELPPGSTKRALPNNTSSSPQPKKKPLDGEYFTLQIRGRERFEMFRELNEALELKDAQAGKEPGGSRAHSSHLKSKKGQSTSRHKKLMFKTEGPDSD
Procedure, shortened: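 NCI-H358 cells pre-induced 24 h with 10 ng/ml doxycycline to express N-terminal eGFP-delta133p53alpha, then dosed 24 h at 37C without doxycycline; fixed, Hoechst-stained, GFP intensity by laser scanning cytometry, normalized to DMSO (0%) and 57.5 uM 5-azacytidine (100%).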
Potency means the concentration at half of the fitted maximal effect.

SMILES | activation [%] | Potency
CC(=O)O[C@@H]1[C@@H](O)[C@H](O[C@@H]2[C@@H](O)[C@@H](O)[C@H](O[C@H]3[C@H](O[C@H]4[C@H](O[C@H]5CC[C@@]6(C)C(CC[C@]7(C)C6CC=C6[C@@H]8CC(C)(C)CC[C@]8(C(=O)O)CC[C@]67C)[C@]5(C)CO)O[C@H](CO)[C@@H](O)[C@@H]4O)OC[C@@H](O)[C@@H]3O)O[C@H]2C)OC[C@H]1O (stereo partly drawn) | -3.05 | 
Cc1ncc([N+](=O)[O-])n1C[C@H](O)CN1CCOCC1 | 2.33 | 
Cc1sc2c(c1C)C(c1ccc(Cl)cc1)=N[C@H](CC(=O)NCCCCNC(=O)COc1cccc3c1C(=O)N([C@H]1CCC(=O)NC1=O)C3=O)c1nnc(C)n1-2 |  | 1.69 µM (active)
C[C@@H]1O[C@@H](O[C@H]2[C@@H]3C=CO[C@@H](O[C@@H]4O[C@H](CO)[C@@H](O)[C@H](O)[C@H]4O)[C@@H]3[C@@]3(CO)O[C@@H]23)[C@H](O)[C@H](OC(=O)/C=C/c2ccc(O)cc2)[C@H]1OC(=O)/C=C/c1ccc(O)cc1 | -13 | 
O=S(=O)(Nc1ccc(C(O)(C(F)(F)F)C(F)(F)F)cc1)c1cccs1 | -12.3 | 
C/C1=C\CCC(C)CCO[C@@H]2O[C@H](CO[C@@H]3OC[C@H](O)[C@H](O)[C@H]3OC1=O)[C@@H](O)[C@H](O)[C@H]2O (stereo partly drawn) | -24.1 | 
CC(=O)Nc1ccn(C2COC(COC(=O)c3ccccc3)O2)c(=O)n1 (stereo not drawn) | 16.4 | 
CC1(C)[C@@H](O)CC[C@]2(C)[C@H]3CC=C4[C@@H]5C[C@](C)(C(=O)O)CC[C@]5(C)CC[C@@]4(C)[C@]3(C)CC[C@@H]12 | 7 | 
